Measurements taken from ChEMBL document CHEMBL1961873, “Compounds: GSK PKIS; Assays: Nanosyn kinase panel” (2012).
“And” between values parts separate entries of the source, which are not always exact repeats. Equal entries are not always repeated.

Columns and labels:
[1] = system: Tyrosine-protein kinase ABL1 (Homo sapiens), P00519 [T315I]; details: at 1 µM
[2] = system: Tyrosine-protein kinase ABL1 (Homo sapiens), P00519 [Y253F]; details: at 0.1 µM
[3] = system: Tyrosine-protein kinase ABL1 (Homo sapiens), P00519 [Y253F]; details: at 1 µM
[4] = target: Tyrosine-protein kinase ABL1 (Homo sapiens) (UniProt P00519); details: at 0.1 µM
[5] = target: Tyrosine-protein kinase ABL1 (Homo sapiens) (UniProt P00519); details: at 1 µM
[6] = target: ALK tyrosine kinase receptor (Homo sapiens) (UniProt Q9UM73); details: at 0.1 µM
Sequence of ALK tyrosine kinase receptor (Homo sapiens) (Q9UM73 19-1620 limits assumed): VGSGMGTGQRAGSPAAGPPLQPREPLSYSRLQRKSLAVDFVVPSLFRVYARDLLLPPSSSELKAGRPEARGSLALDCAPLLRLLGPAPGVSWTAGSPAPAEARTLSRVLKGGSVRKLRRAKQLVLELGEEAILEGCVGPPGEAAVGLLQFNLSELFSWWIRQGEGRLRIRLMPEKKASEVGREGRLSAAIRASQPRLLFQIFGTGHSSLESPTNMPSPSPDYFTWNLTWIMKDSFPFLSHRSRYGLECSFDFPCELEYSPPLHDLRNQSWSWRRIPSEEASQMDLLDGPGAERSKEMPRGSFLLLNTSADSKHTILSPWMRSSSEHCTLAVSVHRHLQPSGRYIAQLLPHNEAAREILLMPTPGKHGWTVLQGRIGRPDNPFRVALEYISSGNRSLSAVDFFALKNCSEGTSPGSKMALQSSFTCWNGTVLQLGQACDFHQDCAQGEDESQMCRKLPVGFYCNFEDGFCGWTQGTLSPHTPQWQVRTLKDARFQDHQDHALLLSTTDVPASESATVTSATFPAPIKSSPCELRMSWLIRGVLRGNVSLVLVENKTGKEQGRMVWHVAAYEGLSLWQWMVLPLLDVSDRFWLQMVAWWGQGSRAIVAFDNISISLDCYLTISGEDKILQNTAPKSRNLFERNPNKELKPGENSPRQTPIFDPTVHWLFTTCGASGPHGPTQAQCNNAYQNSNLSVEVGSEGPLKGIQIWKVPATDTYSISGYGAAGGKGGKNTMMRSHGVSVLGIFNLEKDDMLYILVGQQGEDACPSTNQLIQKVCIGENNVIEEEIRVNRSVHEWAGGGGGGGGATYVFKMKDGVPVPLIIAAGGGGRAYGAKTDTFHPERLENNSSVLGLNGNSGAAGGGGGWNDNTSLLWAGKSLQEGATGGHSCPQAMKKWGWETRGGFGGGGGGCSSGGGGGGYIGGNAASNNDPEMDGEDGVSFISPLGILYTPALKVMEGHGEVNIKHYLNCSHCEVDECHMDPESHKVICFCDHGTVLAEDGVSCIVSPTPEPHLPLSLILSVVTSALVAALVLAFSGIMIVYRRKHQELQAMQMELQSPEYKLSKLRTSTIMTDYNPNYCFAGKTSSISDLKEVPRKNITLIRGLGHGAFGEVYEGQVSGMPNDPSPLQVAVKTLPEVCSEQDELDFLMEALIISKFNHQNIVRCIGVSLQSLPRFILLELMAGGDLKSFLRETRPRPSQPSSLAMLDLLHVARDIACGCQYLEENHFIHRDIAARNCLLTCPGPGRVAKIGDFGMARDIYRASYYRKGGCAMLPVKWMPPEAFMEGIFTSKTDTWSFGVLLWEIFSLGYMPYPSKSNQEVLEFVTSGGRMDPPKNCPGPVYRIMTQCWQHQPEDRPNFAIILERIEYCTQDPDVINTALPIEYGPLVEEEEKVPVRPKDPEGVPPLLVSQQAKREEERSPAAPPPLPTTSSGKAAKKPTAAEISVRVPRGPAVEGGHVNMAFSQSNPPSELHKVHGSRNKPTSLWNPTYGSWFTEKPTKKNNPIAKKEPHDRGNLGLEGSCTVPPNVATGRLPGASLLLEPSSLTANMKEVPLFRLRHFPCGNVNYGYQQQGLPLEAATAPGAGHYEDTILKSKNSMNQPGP

[7] = target: ALK tyrosine kinase receptor (Homo sapiens) (UniProt Q9UM73); details: at 1 µM
[8] = target: Tyrosine-protein kinase ABL2 (Homo sapiens) (UniProt P42684); details: at 0.1 µM
[9] = target: Tyrosine-protein kinase ABL2 (Homo sapiens) (UniProt P42684); details: at 1 µM
[10] = target: Tyrosine-protein kinase receptor UFO (Homo sapiens) (UniProt P30530); details: at 0.1 µM
Sequence of Tyrosine-protein kinase receptor UFO (Homo sapiens) (P30530 whole entry): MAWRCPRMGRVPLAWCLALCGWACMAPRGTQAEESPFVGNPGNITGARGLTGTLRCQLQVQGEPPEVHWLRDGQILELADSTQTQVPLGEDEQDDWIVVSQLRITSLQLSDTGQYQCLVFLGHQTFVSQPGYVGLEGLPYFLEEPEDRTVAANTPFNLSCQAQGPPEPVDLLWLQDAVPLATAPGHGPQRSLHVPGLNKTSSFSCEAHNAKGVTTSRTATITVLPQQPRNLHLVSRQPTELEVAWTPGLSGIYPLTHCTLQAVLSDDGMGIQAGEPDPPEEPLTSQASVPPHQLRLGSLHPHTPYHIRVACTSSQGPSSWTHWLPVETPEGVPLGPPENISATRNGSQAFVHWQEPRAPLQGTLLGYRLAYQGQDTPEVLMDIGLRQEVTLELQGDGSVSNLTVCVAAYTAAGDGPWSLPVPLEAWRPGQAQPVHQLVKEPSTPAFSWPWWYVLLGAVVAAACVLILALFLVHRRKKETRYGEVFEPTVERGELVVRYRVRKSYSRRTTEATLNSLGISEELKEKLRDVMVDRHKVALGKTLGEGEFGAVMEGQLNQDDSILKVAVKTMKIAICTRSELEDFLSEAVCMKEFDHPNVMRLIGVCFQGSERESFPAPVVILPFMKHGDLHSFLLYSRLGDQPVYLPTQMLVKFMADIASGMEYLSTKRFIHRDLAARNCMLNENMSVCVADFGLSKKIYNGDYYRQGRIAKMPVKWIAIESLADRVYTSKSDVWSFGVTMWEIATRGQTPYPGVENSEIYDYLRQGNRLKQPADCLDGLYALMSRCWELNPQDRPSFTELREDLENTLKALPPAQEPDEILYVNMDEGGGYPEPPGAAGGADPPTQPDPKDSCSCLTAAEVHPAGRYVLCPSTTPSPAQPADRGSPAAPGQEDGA

[11] = target: Tyrosine-protein kinase receptor UFO (Homo sapiens) (UniProt P30530); details: at 1 µM
[12] = target: Tyrosine-protein kinase Blk (Homo sapiens) (UniProt P51451); details: at 0.1 µM
Sequence of Tyrosine-protein kinase Blk (Homo sapiens) (P51451 2-505 limits assumed): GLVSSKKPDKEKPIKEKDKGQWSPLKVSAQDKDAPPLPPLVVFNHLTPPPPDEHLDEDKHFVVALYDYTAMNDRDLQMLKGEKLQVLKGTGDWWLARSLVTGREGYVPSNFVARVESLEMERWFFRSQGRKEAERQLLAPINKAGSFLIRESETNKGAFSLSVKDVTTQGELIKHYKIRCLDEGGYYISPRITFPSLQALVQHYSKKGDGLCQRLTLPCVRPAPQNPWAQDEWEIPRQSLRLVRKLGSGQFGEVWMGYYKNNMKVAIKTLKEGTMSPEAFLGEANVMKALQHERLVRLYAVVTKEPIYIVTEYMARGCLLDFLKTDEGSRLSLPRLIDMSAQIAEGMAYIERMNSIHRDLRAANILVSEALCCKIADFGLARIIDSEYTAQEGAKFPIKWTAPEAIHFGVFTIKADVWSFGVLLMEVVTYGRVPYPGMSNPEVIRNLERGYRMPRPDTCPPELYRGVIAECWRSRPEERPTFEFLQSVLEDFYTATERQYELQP

[13] = target: Tyrosine-protein kinase Blk (Homo sapiens) (UniProt P51451); details: at 1 µM
[14] = target: T1, Cytoplasmic tyrosine-protein kinase BMX (Homo sapiens) (UniProt P51813); details: at 0.1 µM
T1 sequence (whole entry): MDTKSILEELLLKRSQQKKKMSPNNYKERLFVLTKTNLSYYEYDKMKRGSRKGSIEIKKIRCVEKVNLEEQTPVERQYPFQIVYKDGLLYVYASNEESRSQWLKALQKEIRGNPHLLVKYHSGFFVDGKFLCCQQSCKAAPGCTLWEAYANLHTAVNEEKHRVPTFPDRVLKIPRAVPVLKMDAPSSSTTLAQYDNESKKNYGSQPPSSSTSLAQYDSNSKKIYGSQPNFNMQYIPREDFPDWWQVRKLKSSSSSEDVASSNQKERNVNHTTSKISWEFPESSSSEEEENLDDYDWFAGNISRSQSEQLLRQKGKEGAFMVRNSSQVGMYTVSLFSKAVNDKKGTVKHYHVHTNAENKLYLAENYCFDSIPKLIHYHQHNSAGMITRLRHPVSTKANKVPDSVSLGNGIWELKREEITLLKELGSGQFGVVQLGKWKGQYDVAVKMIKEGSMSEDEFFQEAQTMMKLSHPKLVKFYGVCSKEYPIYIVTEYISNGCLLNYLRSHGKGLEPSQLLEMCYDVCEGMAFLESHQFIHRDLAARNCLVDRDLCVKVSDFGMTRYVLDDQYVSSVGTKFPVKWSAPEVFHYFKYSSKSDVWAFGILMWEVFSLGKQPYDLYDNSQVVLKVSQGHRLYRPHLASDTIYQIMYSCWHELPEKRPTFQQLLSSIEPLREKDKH

[15] = target: T1, Cytoplasmic tyrosine-protein kinase BMX (Homo sapiens); details: at 1 µM
[16] = target: Protein-tyrosine kinase 6 (Homo sapiens) (UniProt Q13882); details: at 0.1 µM
Sequence of Protein-tyrosine kinase 6 (Homo sapiens) (Q13882 whole entry, looked up): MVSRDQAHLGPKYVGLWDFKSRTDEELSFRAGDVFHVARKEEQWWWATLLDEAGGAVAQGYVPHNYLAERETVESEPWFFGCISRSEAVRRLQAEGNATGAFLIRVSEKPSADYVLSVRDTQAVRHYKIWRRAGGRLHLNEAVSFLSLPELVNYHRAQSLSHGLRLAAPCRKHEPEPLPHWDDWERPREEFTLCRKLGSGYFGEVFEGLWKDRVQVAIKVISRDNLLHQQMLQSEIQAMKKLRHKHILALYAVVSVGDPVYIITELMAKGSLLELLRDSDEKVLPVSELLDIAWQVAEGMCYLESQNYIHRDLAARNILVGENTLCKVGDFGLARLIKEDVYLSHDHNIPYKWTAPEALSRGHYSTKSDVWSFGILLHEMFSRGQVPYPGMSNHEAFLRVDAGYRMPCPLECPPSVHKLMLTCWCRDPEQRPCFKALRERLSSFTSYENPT

[17] = target: Protein-tyrosine kinase 6 (Homo sapiens) (UniProt Q13882); details: at 1 µM
[18] = target: Tyrosine-protein kinase BTK (Homo sapiens) (UniProt Q06187); details: at 0.1 µM
Sequence of Tyrosine-protein kinase BTK (Homo sapiens) (Q06187 whole entry): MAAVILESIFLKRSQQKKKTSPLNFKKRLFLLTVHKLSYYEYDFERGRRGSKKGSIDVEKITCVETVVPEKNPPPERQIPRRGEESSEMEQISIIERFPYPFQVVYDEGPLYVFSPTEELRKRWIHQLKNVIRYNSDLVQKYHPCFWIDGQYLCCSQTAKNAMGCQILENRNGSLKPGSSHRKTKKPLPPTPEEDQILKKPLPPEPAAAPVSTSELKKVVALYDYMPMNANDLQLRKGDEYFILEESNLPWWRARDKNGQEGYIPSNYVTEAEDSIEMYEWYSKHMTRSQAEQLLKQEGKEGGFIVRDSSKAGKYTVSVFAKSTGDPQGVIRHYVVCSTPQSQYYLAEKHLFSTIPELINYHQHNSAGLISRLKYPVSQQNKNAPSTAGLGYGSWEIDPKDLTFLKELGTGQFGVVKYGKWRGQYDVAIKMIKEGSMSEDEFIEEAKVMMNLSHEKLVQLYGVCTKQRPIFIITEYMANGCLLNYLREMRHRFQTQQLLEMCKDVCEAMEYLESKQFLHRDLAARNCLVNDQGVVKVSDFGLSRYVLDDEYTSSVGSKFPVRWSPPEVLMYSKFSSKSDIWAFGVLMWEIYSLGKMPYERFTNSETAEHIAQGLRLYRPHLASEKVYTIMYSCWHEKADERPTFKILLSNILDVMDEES

[19] = target: Tyrosine-protein kinase BTK (Homo sapiens) (UniProt Q06187); details: at 1 µM
[20] = target: Tyrosine-protein kinase CSK (Homo sapiens) (UniProt P41240); details: at 0.1 µM;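 also: value given is the averaged percent inhibition of CSK kinase activity, from the GSK PKIS kinase inhibitor set screening panel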
Sequence of Tyrosine-protein kinase CSK (Homo sapiens) (P41240 2-450 limits assumed): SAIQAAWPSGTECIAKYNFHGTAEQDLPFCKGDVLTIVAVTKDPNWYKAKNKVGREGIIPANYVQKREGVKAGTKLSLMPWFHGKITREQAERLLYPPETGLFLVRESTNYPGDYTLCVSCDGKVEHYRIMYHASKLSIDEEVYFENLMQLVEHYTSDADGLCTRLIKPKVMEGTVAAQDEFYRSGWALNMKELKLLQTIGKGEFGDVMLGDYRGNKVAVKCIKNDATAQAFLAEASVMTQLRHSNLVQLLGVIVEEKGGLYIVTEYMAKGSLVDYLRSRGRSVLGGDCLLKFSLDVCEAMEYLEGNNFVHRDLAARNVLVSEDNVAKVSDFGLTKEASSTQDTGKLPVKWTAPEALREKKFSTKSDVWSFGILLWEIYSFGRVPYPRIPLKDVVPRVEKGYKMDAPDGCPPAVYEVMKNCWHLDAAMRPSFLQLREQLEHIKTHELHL

| SMILES | inhibition [1] | inhibition [2] | inhibition [3] | inhibition [4] | inhibition [5] | inhibition [6] | inhibition [7] | inhibition [8] | inhibition [9] | inhibition [10] | inhibition [11] | inhibition [12] | inhibition [13] | inhibition [14] | inhibition [15] | inhibition [16] | inhibition [17] | inhibition [18] | inhibition [19] | inhibition [20] |
| --- | --- | --- | --- | --- | --- | --- | --- | --- | --- | --- | --- | --- | --- | --- | --- | --- | --- | --- | --- | --- |
| CS(=O)(=O)CCNCc1ccoc1-c1ccc2ncnc(Nc3ccc(OCc4ccccc4)cc3)c2c1 | 0.75% | 0.71% | -0.62% | 2.05% | 0.92% | -0.16% | 1.21% | 1.41% | 3.46% | -0.99% | 1.55% | 0.99% | 7.84% | 1.55% | 3.4% | 1.71% | 8.3% | 0.01% | 0.8% | 2.96% |
| Cc1cc(O)cc(C)c1/C=C/c1cncc(C(=O)OC(C)(C)C)c1 | 4.07% | 9.34% | 38.4% | 5.51% | 31.9% | 3.06% | 5.54% | 8.31% | 36.2% | -3.22% | -3.72% | 4.36% | 21.7% | 9.3% | 47.3% | 18.1% | 67.5% | 0.92% | 12.8% | 7.62% |
| COc1ccc(Nc2ncc(-c3ccccc3)o2)cc1OC | 18.9% | 11.1% | 54.3% | 7.03% | 58% | 1.69% | 4.78% | 9.21% | 57.1% | 0.18% | 3.31% | 1.21% | 24.1% | -7.7% | 4.92% | 0.75% | 2.71% | 0.8% | 2.81% | 1.21% |
| CN(C)CCNC(=O)Nc1ccc(N(C)c2ccnc(Nc3ccc(CS(C)(=O)=O)cc3)n2)cc1 | 14.5% | 7.05% | 14.7% | 5.68% | 19.6% | 3.32% | 11.7% | 5.95% | 16.8% | -5.4% | -0.6% | 2.78% | 9.64% | 3.74% | 10.5% | 4.92% | 5.13% | 2.45% | 3.65% | 3.68% |
| c1ccc(-c2n[nH]cc2-c2ccnc(-c3ccc(OCCn4ccnc4)cc3)c2)nc1 | 7.34% | 31.8% | 78.8% | 30.5% | 68.8% | -0.73% | 3.68% | 5.73% | 56.4% | -0.5% | -0.26% | -0.32% | 1.78% | -0.48% | 0.53% | 2.69% | 8.22% | 0.31% | -1.64% | 1% |
| COc1cc(Nc2ncc(-c3ccccc3)o2)cc(OC)c1 | 13.2% | 13.2% | 50.9% | 8.41% | 35.4% | 2.73% | 4.06% | 5.68% | 29.4% | -6.45% | -6.19% | 4.37% | 20.1% | 3.71% | 6.51% | 0.81% | 7.86% | -1.03% | 0.87% | 3.66% |
| CC1=C(C(=O)Nc2ccc3[nH]nc(C)c3c2)C(c2ccc(C(F)(F)F)cc2)CC(=O)N1 (stereo not given) | 2.86% | 4.61% | 1.36% | 7.68% | 9.26% | 3.26% | 6.8% | 7.56% | 7.08% | -3.17% | -6.56% | 3.36% | 17% | -2.44% | 4.58% | 3.23% | 23.5% | 1.29% | 2.32% | 1.88% |
| NS(=O)(=O)c1ccc(N/N=C2\C(=O)Nc3ccc(C(=O)NCc4ccncc4)cc32)cc1 | 12.8% | 4.33% | 19.1% | 2.78% | 15.2% | 1.39% | 4.24% | 2.79% | 9.41% | -1.05% | -5.22% | 2.64% | 13.4% | -3.52% | 4.33% | 1.97% | 4.41% | 0.85% | 0.4% | 2.94% |
| N#Cc1ccc2c(-c3ccnc(NC4CC4)n3)c(-c3ccc(F)cc3)nn2c1 | 1.49% | -0.67% | 3.58% | -0.74% | 6.61% | 0.92% | 0.32% | 0.94% | 5.29% | -4.43% | -4.53% | -1.08% | -3.55% | 1.17% | 2.56% | -1.17% | 2.88% | -0.25% | -2.34% | 1.65% |
| CN1CCN(Cc2ccc(-c3cc4ncnc(Nc5ccc(OCc6cccc(F)c6)c(Cl)c5)c4s3)o2)CC1 | 16.3% and 19.7% | 4.69% and 4.76% | 12.2% and 15.9% | 3.24% and 4% | 9.31% and 11% | 2.64% and 4.3% | 8.37% and 11.1% | 3.03% and 4.53% | 5.38% and 10.7% | -3.61% and -5.96% | -0.55% and -6.25% | 2.97% and 3.59% | 13.3% and 15.7% | 1.68% and 6.37% | 5.03% and 3.73% | 6.28% and 7.91% | 29.5% and 33.2% | -0.21% and -0.71% | 2.04% and 2.62% | 2.47% and 5.63% |
| OCCCNc1nccc(-c2c(-c3ccc(F)cc3)nn3cc(C(F)(F)F)ccc23)n1 | 1.6% | 4.75% | 4.88% | 6.03% | 11.5% | 1.23% | 2.86% | 3.63% | 7.2% | -4.91% | 1.31% | 1.06% | 2.83% | 5.93% | 3.3% | 1.91% | 5.03% | 0.07% | 0.45% | 4.06% |
| Fc1cccc(COc2ccc(Nc3ncncc3C#Cc3ccccc3)cc2Cl)c1 | 5.21% | 2.86% | 4.69% | 4.16% | 11.3% | 2.52% | 4.64% | 3.23% | 1.72% | -5.96% | -6.13% | 3.22% | 3.19% | -2.36% | 5.09% | 6.04% | 7.36% | 1.18% | 0.79% | 2.79% |
| O=C(O[C@H]1CN[C@H](C#Cc2cc3ncnc(Nc4ccc5c(cnn5Cc5ccccc5)c4)c3s2)C1)N1CCOCC1 | 0.36% | -0.26% | 0.7% | -0.22% | 2.55% | -0.47% | 0.05% | -0.58% | 2.25% | 0.41% | 2.46% | -0.69% | 6.27% | -1.03% | 2.39% | 1.71% | 2.7% | 2.14% | 1.05% | -1.39% |
